# Structures can show the parent of a compound that is named as a salt.
# Assays:
# [1] = tested on: Staphylococcus aureus Sa2 (MRSA, cystic fibrosis isolate); assay: growth reduction vs untreated control (OD550); higher = stronger antibacterial activity; conditions: 0.1 mM; 24 h
# Protocol: (§1)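 Single-dose screen of the MedChem Express Drug Repurposing Library (0.1 mM, 1% DMSO) against planktonic MRSA S. aureus Sa2 (CF isolate) in TSB in 96-well plates, 37 °C aerobic, 24 h. Assays were run in triplicate and repeated twice.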
# [2] = tested on: Staphylococcus aureus Sa2 (MRSA, cystic fibrosis isolate); assay: growth reduction vs untreated control (viable cell count); higher = stronger antibacterial activity; extreme values may be limits of the assay; conditions: 0.1 mM; 24 h
# Protocol: as §1
Structure (SMILES),growth reduction [1],growth reduction [2]
CC1(C)CCC(C)(C)c2cc(Cn3cccn3)c(/C=C/c3ccc(C(=O)O)cc3)cc21 [Palovarotene],100%,100%
CCCCN(CCCC)CCC(O)c1cc2c(Cl)cc(Cl)cc2c2cc(C(F)(F)F)ccc12 (stereo not drawn) [Halofantrine hydrochloride],100%,94%
C[C@H](CCC(=O)O)[C@H]1CC[C@H]2[C@@H]3CC[C@@H]4C[C@H](O)CC[C@]4(C)[C@H]3C[C@H](O)[C@]12C [Deoxycholic acid],98.3%,100%
CC(=O)Oc1cccc2c1C(=O)c1c(OC(C)=O)cc(C(=O)O)cc1C2=O [Diacerein],93.4%,100%
NC(=O)N1c2ccccc2C[C@H](O)c2ccccc21 [Eslicarbazepine],92.7%,94%
CN(C(=O)CN(CCO)CC(=O)N(C)C(C)(C)Cc1ccccc1)C(C)(C)Cc1ccccc1 [Oxethazaine],100%,100%
CCCCCCCCCCCCCCCCOP(=O)([O-])OCC[N+](C)(C)C [Miltefosine],100%,100%
O=C(O)c1ccccc1Nc1cccc(C(F)(F)F)c1 [Flufenamic acid],93.6%,98%
O=C(CCCCCCNC(=O)c1cnc(N(c2ccccc2)c2ccccc2)nc1)NO [Ricolinostat],100%,100%
CN(Cc1cnc2nc(N)nc(N)c2n1)c1ccc(C(=O)N[C@@H](CCC(=O)O)C(=O)O)cc1 [Methotrexate],94.1%,95%
O=C(O)C[C@H]1CCc2c1[nH]c1ccc(OCc3ccc(C4CCCC4)c(C(F)(F)F)c3)cc21 [Etrasimod],99%,100%
O=C(O)CNC(=O)c1c(=O)cc(CCc2ccccc2)n2[nH]cnc12 [Enarodustat],93.3%,92%
O=c1oc2ccccc2c(O)c1Cc1c(O)c2ccccc2oc1=O [Dicoumarol],100%,100%
Cc1c(CN(C)C(=O)/C=C/c2cnc3c(c2)CCC(=O)N3)oc2ccccc12,100%,
CC[C@H](C)C(=O)O[C@H]1C[C@@H](C)C=C2C=C[C@H](C)[C@H](CC[C@@H]3C[C@@H](O)CC(=O)O3)[C@H]21 [Lovastatin],100%,
